Screens: PubChem, National Center for Advancing Translational Sciences (NCATS)
Only some compounds are listed: those with a hit (about 21% of all), similar ones and a draw of the others.
Pf growth 48h: inhibits P. falciparum growth in the first generation, 48 h; P. falciparum luciferase growth in erythrocytes, 48 h; Potency, µM (series often up to 28.7 µM), inactives show top-dose activity change, negative = inhibition, hits mostly inhibitors; 5.9% of 310,000 active; note: potency is the fitted concentration of half-maximal effect; % is set by controls: 0 for no effect and ±100 for the full control effect
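Luciferase-expressing parasites in RBCs, 2% Hct / 0.1% parasitemia final; RPMI 1640 + 0.5% Albumax; 37 C, 5% CO2, one generation; luminescence read-out, lower signal = inhibition.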
HCMV inh: blocks human cytomegalovirus replication. HFF cells, HCMV-luciferase reporter, 72 h; hits give low values. activity change, negative = inhibition, % at 57.5 µM. 4.5% of 410,000 active; in the data active = activity change below about -60%; inconclusive = no clear call, values can overlap the other calls; inactive = above about -39%; note: % is set by controls: 0 for no effect and ±100 for the full control effect
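Steps: HFFs plated, 16 h 37C; compounds added; HCMV-luciferase added to MOI 1 PFU/cell; 72 h 37C; OneGlo reagent, 5 min room temperature; luminescence read, normalized to controls.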
Pf growth 96h: P. falciparum growth inhibition at 96 hours; Potency, µM (titrated, usually from 28.7 µM), inactives show at the top dose activity change, negative = inhibition, most hits filed as inhibitors; AID 504834; P. falciparum luciferase reporter growth, 96 h; 6.9% of 320,000 active; note: potency is the fitted concentration of half-maximal effect; % is set by controls: 0 for no effect and ±100 for the full control effect
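Infected RBCs, 2% Hct / 0.05% parasitemia final; luciferase-reporter P. falciparum; cpd 96 h, 37 C, 5% CO2; luciferase detection reagent; luminescence.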
Shiga toxin inh: Shiga toxin inhibition | Vero cells, Shiga toxin protein synthesis inhibition reporter | inhibition, % at 38.7 µM | 9.2% of 290,000 active; in the data active = inhibition mostly above about 28%, no sharp cut-off; inactive = mostly below about 43%; note: 0% is about no effect
CHX counter: counter-screen hit for Shiga toxin inhibitors, cycloheximide. cell reporter, cycloheximide protein synthesis inhibition counterscreen. max response, %. 12% of 300,000 active; in the data active = max response mostly above about 13%, no sharp cut-off; inactive = mostly below about 14%; note: read at 38.3 µM for the half of the compounds with a filed dose; 0% is about no effect
HCV inh: blocks hepatitis C virus; Huh7.5.1 HCVcc-Cre infection, luciferase reporter, 44 h; AID 651820; Potency, µM (doses to about 41.8 µM), without a hit: at the highest dose activity change, negative = inhibition, usual class: inhibitors; 3.4% of 340,000 active; note: potency is the fitted concentration of half-maximal effect; % is set by controls: 0 for no effect and ±100 for the full control effect
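Cells (1,000/well) were plated 4 h before compound, then infected with HCVcc-Cre virus (~0.5 moi). After 44 h further culture, infection was read as luciferase luminescence following a 15 min substrate incubation at room temperature.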
* marks the source's active call; other numbers are inactive results; u = inconclusive; x = no result given; [ ] = dose if it differs, or a comment. Unless noted, calls come from the whole dose curve; as a rule, active = well fitted inhibition curve with a large enough effect; inconclusive = small, poorly fitted or top-dose-only effect, or another doubt; inactive = no such curve, though single readings can be large or run the other way.

SMILES | Pf growth 48h | HCMV inh | Pf growth 96h | Shiga toxin inh | CHX counter | HCV inh
CCCn1nc(C(=O)N2CCN(S(=O)(=O)c3ccc(C)c(C)c3)CC2)c2ccccc2c1=O | 12µM* | -11 | u | x | x | 14µM*
O=C(CNCc1ccccc1)Nc1ccc(F)cc1 | 30% | 10 | 17% | 14 | 35* | 22%
Cn1c(SCc2cccc(F)c2)nnc1-c1cnccn1 | 19% | 11 | 0% | 64* | 29* | 23%
COc1ccc(Sc2nc(-c3ccccn3)ncc2OC)cc1 | 3.3µM* | u | 3.3µM* | 24 | 0 | u
Cc1cc(C(=O)N/N=C/c2c(C)nn(-c3ccccc3)c2C)n[nH]1 | -11% | 13 | u | 55* | 18* | -10%
Cc1nc(Nc2ccccc2O)c2oc3ccccc3c2n1 | 1%[0.00184 µM] | -24 | 19% | -6 | -4 | 5%
CCOC(=O)C1(CCc2ccccc2)CCN(C(=O)c2cc(C)nc(C)n2)CC1 | -13% | -15 | u | 22 | 8 | 5%
COc1ccc(C(=O)Oc2c(C)occc2=O)cc1OC | 2% | 32 | 50% | -3 | -3 | -4%
N#C/C(=C(/O)COC(=O)CCC1CCCCC1)c1nc2ccccc2[nH]1 | 21% | -69* | x | 10 | 2 | 12%
CCN(C(=O)CN1CCN(c2cccc(C(F)(F)F)c2)CC1)c1c(N)n(Cc2ccccc2)c(=O)[nH]c1=O | 0% | -18 | -27% | 16 | 11 | -10%
O=C(CCN1C(=O)S/C(=C\c2ccccc2)C1=O)N1CCOCC1 | x | 30 | x | x | x | -2%
Cc1cc(C(=O)N/N=C/c2ccc3ccccc3c2)n[nH]1 | 14% | -22 | u | 30* | 23* | -8%
O=C(CCc1ccc(S(=O)(=O)NC2CCCCC2)cc1)Nc1ccccc1 | u | -69* | x | 3 | -1 | 7%
CCOC(=O)C1CCCN1C(=O)C1(NC(C)=O)CCCC1 (stereo unspecified) | x | 3 | x | x | x | 9%
CC(C)=CCC/C(C)=C/CC/C(C)=C/CC/C(C)=C/C(=O)O | x | x | x | 12 | 1 | x
Cc1cc(C)c2cc(C#N)c(N3CCCN(S(=O)(=O)c4ccccc4)CC3)nc2c1 | x | x | x | x | x | -1%
COc1ccc(-c2noc(CN(C)S(=O)(=O)c3ccccc3)n2)cc1OC | x | 7 | x | x | x | -3%
O=C(CC[C@H]1O[C@@H](n2cnc3c(NC(=O)c4ccccc4)ncnc32)[C@H](O)[C@@H]1O)NCc1cccc2ccccc12 | x | -64* | x | x | x | x
COC(=O)c1ccccc1NC(=O)CCCn1nc(C)c2sc3ccccc3c2c1=O | x | 29 | x | x | x | x
C/C(CC(=O)Nc1ccc(N(C)C)cc1)=N\NC(=O)c1ccc(Cl)cc1 | 9%[0.00184 µM] | 39 | 20% | 32 | 27* | 12%
Cn1nnnc1SCc1nc2scc(-c3ccc(Cl)cc3)c2c(=O)[nH]1 | -10% | -70* | -19% | 16 | 2 | u
CCN1CCN(S(=O)(=O)c2ccc(Cl)c(C(=O)Nc3cc(Cl)ccc3N3CCOCC3)c2)CC1 | u | 25 | 13µM* | -3 | -2 | u
CCOC(=O)c1sc(NC(=O)c2ccncc2)c(C#N)c1C | -13% | -68* | u | -1 | -1 | u
CC1(C)CC(=O)C(N=Nc2cc3c(cc2[N+](=O)[O-])OCCO3)=C(O)C1 | 41% | 9 | 16% | 1 | 0 | -1%
Cc1cccc(C(=O)N2CCCCC2CCN2CCCCC2)c1 (stereo unspecified) | x | 6 | x | x | x | x
CC(=O)Nc1ccc(NC(=O)C/C(C)=N/NC(=O)C(=O)Nc2ccc(C)c(Cl)c2)cc1 | 41% | -11 | 35% | 2 | 0 | -7%
COC(=O)CN1C(CN2CCOCC2)=Nc2ccc(Br)cc2C1c1ccccc1 (stereo unspecified) | u | -32 | u | -13 | -2 | -9%
Cc1ccc(SCC(=O)c2c(C)[nH]c3ccccc23)cc1 | u | -16 | -100% | 35 | 13* | 27%
Cc1onc(-c2c(Cl)cccc2Cl)c1C(=O)N1CCc2ccccc21 | 8.3µM* | -26 | 0% | -13 | -2 | 16%
